Values joined by “and” are separate entries in the source; they are usually repeats but may differ in a detail not shown here. Equal entries are not always repeated. Inconclusive results are not listed. Some compounds were tested as several samples or in several runs, with calls that do not always agree. Active and inactive are the calls of the source. Unless noted, calls come from the whole dose curve; as a rule, active = well fitted curve in the direction sought with a large enough effect in the repeat runs; inconclusive = weak or mixed curves; inactive = no such curve, though single readings can be large; an effect the other way counts as inactive or inconclusive.

Assay [1] is described as follows: qHTS assay to identify small molecule agonists of the NFkB signaling pathway (AID 1159509; active = well fitted curve in the direction sought with a large enough effect in the signal ratio in the repeat runs, not every such curve was filed as active; the % refers to the signal ratio; note: series mostly up to about 61 µM). An outline of the steps:
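After overnight attachment, reporter cells received test compounds, DMSO or positive controls and were incubated 5 hr at 37 C. FRET substrate was then added for 1.5 hr at room temperature before dual-emission fluorescence reading.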
A general note: Quantitative high-throughput screening tests each substance at several concentrations.

A short description of assay [2]: qHTS assay to identify small molecule agonists of the NFkB signaling pathway - cell viability counter screen (AID 1159515; calls by dose curve; note: series mostly up to about 61 µM; nearly all actives have a fitted effect of over 55% in size). In a few lines: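 NFkB-bla ME-180 cells, 2,000/well, plated overnight at 37 C; compound added for 5 hr at 37 C. Viability read in the same wells as the bla reporter, by CellTiter-Glo luminescence after 30 min at room temperature.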
The nature of assay [3]: qHTS assay to identify small molecule agonists of the endoplasmic reticulum stress response signaling pathway (AID 1159516; active = well fitted activation curve with a large enough effect in the signal ratio in the repeat runs, not every such curve was filed as active; the % refers to the signal ratio). An outline of the steps:
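CellSensor ESRE-bla HeLa cells, 1,500 per well, plated overnight, then exposed to compounds for 5 hr at 37 C. Beta-lactamase reporter read with LiveBLAzer B/G FRET substrate after 2 hr at room temperature, 405 nm excitation, 460 and 530 nm emission.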

Assay [4] can be described thus: qHTS assay to identify small molecule agonists of the endoplasmic reticulum stress response signaling pathway - cell viability counter screen (AID 1159517; calls by dose curve;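 note: HeLa cells carrying an ER stress response element beta-lactamase reporter; series mostly up to about 61 µM; nearly all actives have a fitted effect of over 50% in size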). In a few lines:
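Luminescence readout: CellTiter-Glo, 30 min RT, same wells as the ESRE-bla reporter read. HeLa ESRE-bla, 1,500 cells/well, o/n 37 C; cpd 5 hr 37 C/5% CO2.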

Assay [5] can be described thus: qHTS assay to identify small molecule antagonists of the retinoid-related orphan receptor gamma (ROR-gamma) signaling pathway - cell viability counter screen (AID 1159520). Note: nearly all actives have a fitted effect of over 50% in size. Note: potency is the fitted concentration of half-maximal effect. An outline of the steps:
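Tet-on ROR gamma CHO cells (1,000/well) were plated 4 hr, given compounds in DMSO for 2 hr at 37 C, then induced with 1 uM final doxycycline for 16 hr. Viability was read as ATP by CellTiter-Glo luminescence after 30 min.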

The target of assay [6] is Nuclear receptor ROR-gamma (Homo sapiens) (UniProt P51449). Kind of assay: qHTS assay to identify small molecule antagonists of the retinoid-related orphan receptor gamma (ROR-gamma) signaling pathway (AID 1159521;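 note: CHO cells with doxycycline inducible ROR-gamma driving an RORE luciferase reporter; top concentration of the series differs between compounds; nearly all actives have a fitted effect of over 50% in size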). In a few lines:
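CHO cells expressing RORγ under a TET-on promoter, luciferase under RORE control. Dox 1 uM final, 16 h; compounds added 2 h prior. Luminescence decrease measured.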

Assay [7] in a line: qHTS assay to identify small molecule agonists of the AP-1 signaling pathway (AID 1159526; calls by dose curve).
Assay [8] can be described thus: qHTS assay to identify small molecule agonists of the RXR signaling pathway - cell viability counter screen (AID 1159529). Note: nearly all actives have a fitted effect of over 50% in size. Note: potency is the fitted concentration of half-maximal effect. An outline of the steps:
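Same-well viability check after the LiveBLAzer FRET read: CellTiter-Glo added, luminescence measured after 30 min at room temperature. Reporter HEK 293T cells had been treated with compounds for 16 hr following a 5 hr preincubation.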

Assay [9] can be described thus: qHTS assay to identify small molecule antagonists of the retinoid acid receptor (RAR) signaling pathway - cell viability counter screen (AID 1159551). Note: nearly all actives have a fitted effect of over 35% in size. Note: potency is the fitted concentration of half-maximal effect. An outline of the steps:
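C3RL4 RARE-luciferase cells, 1,000/well, incubated overnight, then dosed with compound plus 1 uM retinol (final). After 6 hr at 37 C, viability read by CellTiter-Glo ATP luminescence following 30 min at room temperature.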

Assay [10] is described as follows: qHTS assay to identify small molecule antagonists of the estrogen related receptor (ERR) signaling pathway - cell viability counter screen (AID 1224818). Note: series mostly up to about 46 µM. An outline of the steps: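 ERR cells, 2,000 per well, compound added after 6 h and incubated 17.5 h at 37 C. Viability read by CellTiter-Fluor fluorescence after a further 30 min at 37 C.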
Assay [11] can be described thus: qHTS assay to identify small molecule antagonists of the vitamin D receptor (VDR) signaling pathway - cell viability counter screen (AID 743225). Note: nearly all actives have a fitted effect of over 50% in size. Note: potency is the fitted concentration of half-maximal effect. An outline of the steps:
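Luminescent cell viability (CellTiter-Glo) in VDR-bla HEK 293T cells after 16 h compound exposure at 37C in the presence of 3 nM final 1-alpha,25-dihydroxy vitamin D3.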

A short description of assay [12]: qHTS assay to identify small molecule agonists of the AP-1 signaling pathway - cell viability counter screen (AID 1159525; calls by dose curve; note: nearly all actives have a fitted effect of over 55% in size; note: potency is the fitted concentration of half-maximal effect). An outline of the steps:
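ME-180 AP-1-bla, 2500 cells/well, Opti-MEM + 0.5% dialyzed FBS; overnight 37 °C; cpd 15-pt titration, 5 h 37 °C; CellTiter-Glo 30 min RT; luminescence read; normalised to TOAB and DMSO controls.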

The target in assay [13] is Retinoic acid receptor RXR-alpha (Homo sapiens) (UniProt P19793). Briefly: qHTS assay to identify small molecule agonists of the RXR signaling pathway (AID 1159527; calls by dose curve; note: nearly all actives have a fitted effect of over 35% in size). In a few lines:
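Beta-lactamase reporter assay, agonist format. Engineered HEK 293T line, charcoal-stripped FBS at 2%, overnight (16 hr) exposure, fluorescence at 460 and 530 nm after 405 nm excitation.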

Assay [14] is described as follows: qHTS assay to identify small molecule antagonists of the retinoic acid receptor (RAR) signaling pathway (AID 1159552; note: nearly all actives have a fitted effect of over 50% in size; note: potency is the fitted concentration of half-maximal effect). An outline of the steps:
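Readout: luciferase luminescence, 30 min post-reagent at RT. Setup: C3RL4 RARE reporter cells, compounds plus retinol 1 uM final, 6 hr incubation at 37 C and 5% CO2.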

Assay [15] is described as follows: qHTS assay to identify small molecule agonists of the retinoic acid receptor (RAR) signaling pathway (AID 1159553). In a few lines: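 C3RL4 RARE-luciferase cells were seeded at 1,000/well and grown overnight at 37 C, then exposed to compounds for 6 hr at 37 C, 5% CO2. Luciferase reagent was added and luminescence was read after 30 min at room temperature.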
Assay [16] in a line: qHTS assay to identify small molecule antagonists of the estrogen related receptor signaling pathway with the pleiotropic PPARgamma coactivator (PGC) cell viability counter screen (AID 1224822; note: series mostly up to about 46 µM). In a few lines:
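PGC/ERR cells rested 6 h, then compound-treated 17.5 h at 37 C. CellTiter-Fluor added for 30 min at 37 C, viability measured by fluorescence intensity.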

Sequence of Retinoic acid receptor RXR-alpha (Homo sapiens) (P19793 whole entry, looked up): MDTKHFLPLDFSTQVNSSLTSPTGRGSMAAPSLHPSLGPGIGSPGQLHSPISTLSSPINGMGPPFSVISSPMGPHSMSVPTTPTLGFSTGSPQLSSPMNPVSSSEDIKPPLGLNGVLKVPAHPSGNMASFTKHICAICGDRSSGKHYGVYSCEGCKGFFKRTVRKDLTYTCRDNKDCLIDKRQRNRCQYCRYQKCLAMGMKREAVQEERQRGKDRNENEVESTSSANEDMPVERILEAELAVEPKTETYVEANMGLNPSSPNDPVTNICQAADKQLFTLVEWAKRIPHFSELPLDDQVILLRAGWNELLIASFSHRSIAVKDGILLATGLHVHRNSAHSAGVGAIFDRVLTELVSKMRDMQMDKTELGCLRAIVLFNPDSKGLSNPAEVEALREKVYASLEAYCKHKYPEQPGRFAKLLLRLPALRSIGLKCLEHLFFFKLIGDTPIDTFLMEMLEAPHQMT

Regarding `CCOC(=O)CC(SP(=S)(OC)OC)C(=O)OCC` (configuration not stated), the call in assay [1], in assay [2], in [3], in [7] and in assay [10] was inactive. The Potency entry in assay [4], in [5], in assay [6], in assay [8] and in [9] was “inactive” throughout.

Turning to `O=C(Cl)/C=C/C(=O)Cl`, the Potency result in [11], in assay [4], in [6], in assay [12], in [13] and in [8] was “inactive” each time. In addition, the Potency entry in assay [9], in [14] and in [15] was “inactive” each time. The outcome in assay [1], in assay [2], in assay [3] and in [7] was inactive.

As for `CCN[C@@H](C)Cc1cccc(C(F)(F)F)c1`, the Potency entry in assay [11], in assay [4], in assay [6], in assay [12], in [13] and in [8] was “inactive” each time. Also, the Potency result in [9], in [14] and in [15] was “inactive” each time. Moreover, the outcome in assay [1], in [2], in assay [3] and in [7] was inactive.

Take `CCNc1nc(Cl)nc(NC(C)(C)C)n1`: the Potency entry in [11], in assay [4], in assay [5], in [6], in assay [8] and in [9] was “inactive” throughout. Also, the Potency entry in assay [14] and in [15] was “inactive” each time. Besides, the outcome in assay [1], in assay [2], in assay [3] and in assay [7] was inactive.

In the case of `O=C(NC(=O)c1c(F)cccc1F)Nc1cc(Cl)c(F)c(Cl)c1F`, the result in assay [1], in assay [2], in assay [3] and in assay [7] was inactive. Also, the Potency result in assay [4], in assay [6], in assay [12], in assay [13], in assay [8] and in [9] was “inactive” in each case. Further, the Potency entry in [14] and in assay [15] was “inactive” throughout.

As for `CN1C(=O)COc2c(C(=O)NC3CN4CCC3CC4)cc(Cl)cc21` (configuration not stated), the Potency result in assay [11], in assay [4], in [6], in assay [12], in [13] and in assay [8] was “inactive” each time. The Potency entry in [9], in assay [14] and in assay [15] was “inactive” throughout. Further, the compound was classed as inactive in assay [1], in [2], in assay [3] and in assay [7].

As to `C=CCc1cc(OC)c2c(c1)OCO2`, the Potency entry in [11], in assay [4], in assay [5], in assay [6], in [8] and in assay [9] was “inactive” in each case. In addition, the Potency entry in assay [14] and in [15] was “inactive” throughout. For the same compound, the compound was called inactive in assay [1], in assay [2], in assay [3] and in [7].

`O=C1C2CC=CCC2C(=O)N1SC(Cl)(Cl)Cl` (configuration not stated): the Potency entry was “inactive and 21.5 µM (active)” in assay [11]; “inactive and 1.9 µM (active)” in assay [5]; “inactive and 48.2 µM (active)” in assay [12]; “inactive and 24.1 µM (active)” in assay [8]; “inactive and 26.9 µM (active)” in [9]; “inactive and 5.36 µM (active)” in assay [14]. Also, the result in assay [1], in [2] and in assay [3] was inactive. For the same compound, the Potency entry in [4] and in [15] was “inactive” each time.

As to `CC(C)NCC(O)c1ccc([N+](=O)[O-])cc1` (configuration not stated), the Potency entry in assay [11], in [4], in assay [6], in [12], in assay [13] and in [8] was “inactive” throughout. Also, the Potency result in assay [9], in assay [14] and in assay [15] was “inactive” in each case. Also, the compound was classed as inactive in assay [1], in [2], in assay [3] and in assay [7].

For the compound `C=C(C)[C@H]1CN[C@H](C(=O)O)[C@H]1CC(=O)O`, the Potency entry in assay [11], in [4], in assay [6], in [12], in assay [8] and in [9] was “inactive” each time. In [14], the Potency result is “inactive”. The outcome in assay [1], in [2], in [3], in assay [7], in [10] and in assay [16] was inactive.
